PubChem BioAssay AID1259422 (The Scripps Research Institute Molecular Screening Center, 2018)
“And” between values parts separate entries of the source, which are not always exact repeats. Equal values may be shown once. The campaign covered roughly 640,000 compounds. About 9,300 (1.5%) were called active. Rule as the data show it: active = inhibition above about 32%; inactive = the rest. The list comes from a sample in which actives are over-represented; it also holds similar structures and randomly drawn compounds.

Assay: TEAD-YAP interaction inhibition, primary screen, TEAD-YAP interaction inhibitor project, luminescence, HEK-TIYL cells (AID 1259422);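 also: 0% = median of test compound wells and 100% = reference inhibitor wells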
Conditions: TEAD-Gal4/YAP UAS-luciferase luminescence, at 9.12 µM, hits give high values

SMILES | inhibition
CC(=O)Nc1ccc(Nc2cc(C)nc(NCc3ccc4c(c3)OCO4)n2)cc1 | 31.4% (inactive)
CC1CC1c1ccc(/C=C(\C#N)C(=O)Nc2cccc([N+](=O)[O-])c2)o1 (centres undefined) | -64.5% (inactive)
Cc1nc(CC(=O)N2CCC(N3CCC(C(=O)N4CCOCC4)CC3)CC2)cs1 | -4.91% (inactive)
O=C(O)c1cccc(OCC(O)Cn2cnc3ccccc32)c1 (centres undefined) | 10% (inactive)
c1ccc(CNc2nc(Nc3cccnc3)nc3c2ncn3-c2ccccc2)cc1 | 25.2% (inactive)
Cc1ccc2oc(-c3ccc(C)c(NC(=O)c4ccc([N+](=O)[O-])o4)c3)nc2c1 | -28.6% (inactive)
O=C(O)c1cccc(-c2cnc3ccc(NCc4ccc(F)cc4)nn23)c1 | -7.03% (inactive)
Cc1ccc(-c2c(Nc3cccc(F)c3)c(=O)c2=O)cc1C | 53.5% (active)
CC(=O)c1ccc(N2Cc3ccccc3C2)cc1 | 38.4% (active)
CCOC(=O)c1ccc(NC(=O)c2ccc(C#N)cc2F)cc1 | -1.23% (inactive)
COc1cccc(C2=CC(c3cccc(OC)c3)n3ncnc3N2)c1 (centres undefined) | 39.1% (active)
CCN1/C(=C/c2ccc3cc(C)ccc3[n+]2CC)Sc2ccc(-c3ccccc3)cc21 | 88.8% (active)
CCn1c(=O)[nH]c(=O)c2c(C(F)(F)F)cc(C(F)(F)F)nc21 | -11.4% (inactive)
O=C(NC1CC1)c1ccc(-c2nc3ccc(C(=O)NC4CCN(Cc5ccccc5)CC4)cc3s2)cc1 | -0.23% (inactive)
CCOc1ccccc1CN1CCOc2ccc(C(O)c3cccnc3)cc2C1 (centres undefined) | 5.37% (inactive)
Cc1cc(C(=O)COC(=O)CCC(=O)c2cccs2)c(C)n1Cc1ccco1 | -6.67% (inactive)
COc1cccc(C2(NC(=O)CN3C(=O)NC4C3N(C)C(=O)N4C)CCCC2)c1 (centres undefined) | 4.87% (inactive)
Cc1cc(/C=C2/C(=N)N3C=CSC3=NC2=O)c(C)n1-c1ccccc1F | 86.4% (active)
O=C(N/N=C\c1cccc([N+](=O)[O-])c1)c1ccccc1I | -11.5% (inactive)
Cc1cc(OCc2nc(SCC(=O)N(C)C)n[nH]2)ccc1Cl | -1.92% (inactive)

SMILES | inhibition
Cn1c(=O)n(C)c2cc(/C=C3/SC(=Nc4ccc(F)cc4)NC3=O)ccc21 | -33.4% (inactive)
N#Cc1ccc(-c2cccs2)nc1SCc1ccc(Br)cc1 | -20.2% (inactive)
CNC(=O)c1cc(F)ccc1Nc1cc(Nc2ccc3c(c2)CCC(=O)N3)ncc1C(F)(F)F | 78.9% (active)
O=C1c2ccc(Br)cc2C(=O)N1CNc1cccc(F)c1 | 2.19% (inactive)
COc1ccccc1NC(CNS(=O)(=O)c1ccc(Cl)cc1)c1ccccc1 (centres undefined) | -1.96% (inactive)
CCOC(=O)C1=CN(Cc2ccc(F)cc2)C=C(C(=O)OCC)C1c1cccc(OCc2ccccc2)c1 | 10.8% (inactive)
OC1CCN(c2ccnc3c(-c4cccc(C(F)(F)F)c4)cnn23)CC1 | 10% (inactive)
COc1cc(CN2CCN(c3ccccc3OC)CC2)cc(OC)c1 | 4.91% (inactive)
Cc1ccc(CC(=O)O/N=C(\N)c2ccc(Br)cc2)cc1 | -13% (inactive)
O=C(CN1C(=O)/C(=C/c2ccccc2)Sc2ccccc21)N1CCCC1 | -1.18% (inactive)
COc1ccccc1/C=N/NC(=O)c1cc(-c2ccc(C)o2)[nH]n1 | 4.17% (inactive)
Oc1c(C(Nc2ccccn2)c2cccnc2)ccc2cccnc12 (centres undefined) | 14.9% (inactive)
N#Cc1c(-n2ncnc2-c2ccc3c(c2)OCO3)sc2c1CCCC2 | -2.41% (inactive)
CCOC(=O)C1=CN(Cc2ccc(Cl)cc2)C=C(C(=O)OCC)C1c1cccc(OCc2ccccc2)c1 | 5.47% (inactive)
CCc1cc(=O)[nH]c(NC2CCN(S(=O)(=O)c3ccccc3)CC2)n1 | 4.67% (inactive)
COC(=O)C1=CN(Cc2ccc(F)cc2)C=C(C(=O)OC)C1c1ccc(C)s1 | 3.1% (inactive)
CCOCC(=O)NCc1ccc2c(c1)cc(C)n2C | -6.23% (inactive)
CCOCCOC(=O)COc1ccc2c(C)cc(=O)oc2c1 | 3.62% (inactive)
O=C(Cc1ccsc1)N1CCC2(CC1)CC2C(=O)N1CCN(Cc2ccccc2)CC1 (centres undefined) | 7.69% (inactive)
CCCCCCCN1C(=O)c2c(Cl)c(Cl)c(Cl)c(Cl)c2C1=O | 5.39% (inactive)

SMILES | inhibition
O=C(Cc1ccsc1)N1CCC[C@@H]2CN(C/C=C/c3ccccc3)CC[C@H]21 | -4.71% (inactive)
CCOc1ccccc1Nc1nnc(Cc2ccc(OC)cc2)c(=O)[nH]1 | 3.03% (inactive)
CCCCCCOC1OC(COC(C)=O)C(OC(C)=O)C(OC(C)=O)C1NC(C)=O (centres undefined) | 10.2% (inactive)
C=CCn1c(C)cc(C(=O)CC#N)c1C | -18.5% (inactive)
COc1cc(C2Nc3ccc(C(=O)c4ccccc4)cc3NC3=C2C(=O)CCC3)cc(OC)c1OC (centres undefined) | 59.8% (active)
Cc1cc(N2CCOCC2)nc(SCC(=O)N2CCCC2)n1 | 5.97% (inactive)
O=S(=O)(NCc1ccccc1)c1cccc(S(=O)(=O)NCc2ccccc2)c1 | 4.17% (inactive)
COc1cccc(CCC(=O)N2CCC(CCC(=O)N(C)Cc3ccccc3)CC2)c1 | 4.53% (inactive)
O=c1oc2ccccc2cc1-c1nnc(Nc2cccc3ccccc23)s1 | -25.6% (inactive)
Cc1ccccc1OCC(=O)Nc1ncc(Cc2cccc(Cl)c2)s1 | 50.4% (active)
COc1cc(C(=O)N/N=C\c2ccc(-c3cccc(C(=O)O)c3)o2)cc(OC)c1OC | 64.9% (active)
Cc1cccc(CC(=O)Nc2cnn(-c3cccc(C(=O)N(C)Cc4ccon4)c3)c2)c1 | 8.24% (inactive)
O=C1/C(=C/c2cccnc2)Oc2cc(OC(=O)C3CC3)ccc21 | 33.5% (active)
CCOc1ccc(C2C(C#N)=C(N)N(c3ccc(F)cc3)C3=C2C(=O)CCC3)cc1 (centres undefined) | -0.96% (inactive)
COc1ccc2c(c1OC)C(=O)N(c1ncn[nH]1)C2 | 3.4% (inactive)
COC(=O)c1sc(NC(=O)c2ccncc2)c(C#N)c1C | -4% (inactive)
CCc1cc2c(C)cc(=O)oc2cc1OCC(=O)NCc1ccco1 | 42.8% (active)
Cc1cnc(Nc2ccc(N3CCOCC3)cc2)nc1NCc1cccc(C(F)(F)F)c1 | 67.6% (active)
COCCOC(=O)C1=C(C)NC2=C(C(=O)CC(c3cccs3)C2)C1c1ccc(C)s1 (centres undefined) | 16% (inactive) and 7.86% (inactive)
